From the supplement of paper PMC11732987, “Enantioselective OTUD7B fragment discovery through chemoproteomics screening and high-throughput optimisation” (Communications Chemistry, 2025)

How the values were obtained:
Assay in all cases: log2 ratio of Biotin-Ahx-Ub-VS probe labelling (fragment/DMSO); higher = less target engagement (more negative = stronger competition), active = hit call of the paper (q ≤ 0.05, log2 ratio ≤ -1)
Settings in all cases: compound concentration: 200 uM; treatment time: 3 h
[1] = target: UniProt O00507
Chain of UniProt O00507 (O00507 whole entry, the tested form may be a part): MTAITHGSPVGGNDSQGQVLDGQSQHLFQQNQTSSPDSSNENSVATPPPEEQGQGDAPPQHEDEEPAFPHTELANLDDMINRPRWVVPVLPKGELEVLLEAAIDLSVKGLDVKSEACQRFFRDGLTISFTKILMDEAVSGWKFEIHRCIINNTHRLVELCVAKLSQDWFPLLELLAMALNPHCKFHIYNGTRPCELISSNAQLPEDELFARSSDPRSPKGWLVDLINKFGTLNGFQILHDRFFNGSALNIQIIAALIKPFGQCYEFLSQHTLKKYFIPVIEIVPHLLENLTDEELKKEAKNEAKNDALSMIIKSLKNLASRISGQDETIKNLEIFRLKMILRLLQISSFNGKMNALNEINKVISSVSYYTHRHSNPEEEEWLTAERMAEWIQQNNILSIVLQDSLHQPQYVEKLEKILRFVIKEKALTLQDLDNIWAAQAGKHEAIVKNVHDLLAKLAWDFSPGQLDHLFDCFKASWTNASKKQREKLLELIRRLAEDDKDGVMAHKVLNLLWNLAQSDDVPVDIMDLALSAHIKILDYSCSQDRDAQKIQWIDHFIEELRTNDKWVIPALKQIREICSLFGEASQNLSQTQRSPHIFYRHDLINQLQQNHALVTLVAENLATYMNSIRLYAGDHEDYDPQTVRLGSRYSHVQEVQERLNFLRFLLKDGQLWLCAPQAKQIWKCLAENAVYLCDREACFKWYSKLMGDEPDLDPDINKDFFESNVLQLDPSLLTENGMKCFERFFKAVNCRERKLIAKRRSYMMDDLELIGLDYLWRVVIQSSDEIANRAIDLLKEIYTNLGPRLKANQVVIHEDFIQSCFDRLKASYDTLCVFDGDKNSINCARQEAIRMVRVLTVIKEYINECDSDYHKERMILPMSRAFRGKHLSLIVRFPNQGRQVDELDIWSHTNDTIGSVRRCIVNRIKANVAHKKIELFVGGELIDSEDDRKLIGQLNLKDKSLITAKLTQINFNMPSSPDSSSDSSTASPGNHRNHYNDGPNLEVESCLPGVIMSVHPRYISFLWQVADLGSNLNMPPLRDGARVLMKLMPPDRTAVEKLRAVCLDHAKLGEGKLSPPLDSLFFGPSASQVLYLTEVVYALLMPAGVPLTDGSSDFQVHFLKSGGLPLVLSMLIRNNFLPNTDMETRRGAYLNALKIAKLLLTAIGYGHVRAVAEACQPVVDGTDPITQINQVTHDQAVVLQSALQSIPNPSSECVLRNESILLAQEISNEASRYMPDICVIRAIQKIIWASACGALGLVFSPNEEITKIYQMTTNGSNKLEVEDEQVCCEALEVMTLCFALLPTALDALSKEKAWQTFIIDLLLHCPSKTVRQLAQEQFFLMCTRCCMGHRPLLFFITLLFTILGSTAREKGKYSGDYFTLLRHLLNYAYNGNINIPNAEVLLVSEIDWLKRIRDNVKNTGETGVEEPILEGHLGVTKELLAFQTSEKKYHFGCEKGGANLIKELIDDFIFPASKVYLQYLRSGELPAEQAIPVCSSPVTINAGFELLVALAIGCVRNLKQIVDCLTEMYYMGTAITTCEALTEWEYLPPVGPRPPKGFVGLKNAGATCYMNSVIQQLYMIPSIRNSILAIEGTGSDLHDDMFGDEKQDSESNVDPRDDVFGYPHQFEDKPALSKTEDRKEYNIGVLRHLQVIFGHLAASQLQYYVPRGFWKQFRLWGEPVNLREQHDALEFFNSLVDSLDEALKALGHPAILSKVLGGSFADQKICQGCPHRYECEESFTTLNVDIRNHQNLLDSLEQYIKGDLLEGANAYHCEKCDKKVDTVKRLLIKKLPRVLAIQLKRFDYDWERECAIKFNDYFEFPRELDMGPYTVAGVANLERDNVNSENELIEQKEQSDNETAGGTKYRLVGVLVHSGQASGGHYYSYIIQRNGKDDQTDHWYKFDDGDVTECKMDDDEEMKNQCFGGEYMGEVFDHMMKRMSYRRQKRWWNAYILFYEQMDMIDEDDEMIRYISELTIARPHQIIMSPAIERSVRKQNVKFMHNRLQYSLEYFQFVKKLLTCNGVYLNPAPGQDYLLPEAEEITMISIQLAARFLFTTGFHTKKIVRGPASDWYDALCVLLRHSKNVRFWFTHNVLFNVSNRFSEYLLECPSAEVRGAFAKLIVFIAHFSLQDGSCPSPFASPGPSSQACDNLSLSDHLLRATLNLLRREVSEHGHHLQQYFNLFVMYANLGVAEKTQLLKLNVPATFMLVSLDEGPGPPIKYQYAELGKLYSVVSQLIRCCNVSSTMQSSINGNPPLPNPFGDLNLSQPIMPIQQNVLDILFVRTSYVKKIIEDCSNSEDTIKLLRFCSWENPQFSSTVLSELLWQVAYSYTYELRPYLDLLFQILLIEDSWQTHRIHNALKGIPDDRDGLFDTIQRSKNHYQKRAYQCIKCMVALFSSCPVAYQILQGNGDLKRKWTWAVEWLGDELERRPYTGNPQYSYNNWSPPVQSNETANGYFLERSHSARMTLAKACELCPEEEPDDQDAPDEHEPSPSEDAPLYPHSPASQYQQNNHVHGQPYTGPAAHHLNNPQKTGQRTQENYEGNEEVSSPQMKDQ
In short: (§1)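 Each value is an average log2 ratio of fragment to vehicle, tested by unpaired t-test. The underlying Spectronaut label-free quantities were global-median-normalised, and only proteins with ≥2 unique peptides were included. Triplicate HEK293T lysate samples (495 µg) were exposed to fragment at 200 µM or vehicle for 3 h, then to Biotin-Ahx-Ub-VS at 0.5 µM final for 1 h, before NeutrAvidin enrichment of labelled DUBs, LysC and trypsin digestion, and diaPASEF LC-MS/MS.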

[2] = target: UniProt P51784
Chain of UniProt P51784 (P51784 whole entry): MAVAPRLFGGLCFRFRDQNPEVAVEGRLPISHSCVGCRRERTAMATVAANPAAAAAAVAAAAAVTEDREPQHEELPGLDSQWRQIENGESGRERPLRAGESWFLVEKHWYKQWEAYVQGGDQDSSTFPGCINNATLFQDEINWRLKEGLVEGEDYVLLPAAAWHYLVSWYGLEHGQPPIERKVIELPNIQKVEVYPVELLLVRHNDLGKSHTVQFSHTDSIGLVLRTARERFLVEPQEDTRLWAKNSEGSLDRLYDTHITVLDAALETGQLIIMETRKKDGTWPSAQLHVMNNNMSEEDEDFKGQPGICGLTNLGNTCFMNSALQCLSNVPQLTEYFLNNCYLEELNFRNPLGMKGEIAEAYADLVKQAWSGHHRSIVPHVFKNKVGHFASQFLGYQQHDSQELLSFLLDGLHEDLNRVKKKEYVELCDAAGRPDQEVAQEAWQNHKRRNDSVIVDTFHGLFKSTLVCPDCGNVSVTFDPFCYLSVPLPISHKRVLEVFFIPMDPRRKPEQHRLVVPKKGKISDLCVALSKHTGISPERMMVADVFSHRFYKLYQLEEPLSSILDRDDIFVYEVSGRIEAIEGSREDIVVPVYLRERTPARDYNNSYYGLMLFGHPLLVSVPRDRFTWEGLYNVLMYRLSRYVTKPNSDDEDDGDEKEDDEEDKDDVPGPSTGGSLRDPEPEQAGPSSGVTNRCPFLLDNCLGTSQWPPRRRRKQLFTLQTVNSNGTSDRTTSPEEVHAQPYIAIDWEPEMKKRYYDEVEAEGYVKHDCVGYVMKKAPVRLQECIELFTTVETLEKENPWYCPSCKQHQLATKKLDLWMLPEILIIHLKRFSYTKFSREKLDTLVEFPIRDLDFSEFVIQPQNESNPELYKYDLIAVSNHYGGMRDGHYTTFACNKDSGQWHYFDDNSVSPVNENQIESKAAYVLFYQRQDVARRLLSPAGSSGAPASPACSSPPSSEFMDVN
In short: as §1

[3] = target: T1, UniProt Q5T2D3
T1 sequence (whole entry): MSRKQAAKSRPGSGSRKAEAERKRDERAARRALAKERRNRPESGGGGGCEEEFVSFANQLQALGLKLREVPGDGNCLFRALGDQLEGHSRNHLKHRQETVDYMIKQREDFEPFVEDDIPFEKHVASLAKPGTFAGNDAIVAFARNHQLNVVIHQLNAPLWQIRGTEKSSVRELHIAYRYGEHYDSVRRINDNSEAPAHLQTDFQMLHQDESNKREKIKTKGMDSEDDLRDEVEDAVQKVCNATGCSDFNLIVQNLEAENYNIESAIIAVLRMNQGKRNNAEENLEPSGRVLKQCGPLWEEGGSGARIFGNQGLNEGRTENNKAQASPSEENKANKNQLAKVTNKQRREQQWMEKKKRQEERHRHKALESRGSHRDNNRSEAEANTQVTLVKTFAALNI
In short: as §1

[4] = target: T2, UniProt Q8TE49
T2 sequence (whole entry): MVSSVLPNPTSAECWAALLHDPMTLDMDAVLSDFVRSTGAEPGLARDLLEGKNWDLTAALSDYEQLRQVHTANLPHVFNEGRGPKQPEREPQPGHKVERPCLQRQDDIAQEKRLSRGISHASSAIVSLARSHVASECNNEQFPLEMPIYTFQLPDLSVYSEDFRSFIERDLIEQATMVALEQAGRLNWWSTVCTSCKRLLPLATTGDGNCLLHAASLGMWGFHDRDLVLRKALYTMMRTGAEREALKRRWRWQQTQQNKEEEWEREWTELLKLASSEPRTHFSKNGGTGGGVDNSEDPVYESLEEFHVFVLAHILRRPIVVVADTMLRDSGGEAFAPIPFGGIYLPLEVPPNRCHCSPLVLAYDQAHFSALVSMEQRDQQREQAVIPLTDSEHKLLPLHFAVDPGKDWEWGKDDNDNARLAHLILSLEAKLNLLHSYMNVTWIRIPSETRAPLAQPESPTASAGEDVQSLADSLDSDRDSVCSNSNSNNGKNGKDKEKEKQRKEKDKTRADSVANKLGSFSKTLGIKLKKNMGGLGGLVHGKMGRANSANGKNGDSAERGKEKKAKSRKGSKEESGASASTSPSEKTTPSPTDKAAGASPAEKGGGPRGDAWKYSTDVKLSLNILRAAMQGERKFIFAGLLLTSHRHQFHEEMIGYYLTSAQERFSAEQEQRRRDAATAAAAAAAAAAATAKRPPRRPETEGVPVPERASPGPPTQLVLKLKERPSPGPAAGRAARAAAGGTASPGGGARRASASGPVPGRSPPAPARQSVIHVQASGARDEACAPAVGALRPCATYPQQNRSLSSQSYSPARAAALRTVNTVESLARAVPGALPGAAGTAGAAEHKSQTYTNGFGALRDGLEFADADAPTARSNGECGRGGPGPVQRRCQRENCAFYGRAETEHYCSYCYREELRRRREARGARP
In short: as §1

[5] = target: T3, UniProt Q9P2H5
T3 sequence (whole entry): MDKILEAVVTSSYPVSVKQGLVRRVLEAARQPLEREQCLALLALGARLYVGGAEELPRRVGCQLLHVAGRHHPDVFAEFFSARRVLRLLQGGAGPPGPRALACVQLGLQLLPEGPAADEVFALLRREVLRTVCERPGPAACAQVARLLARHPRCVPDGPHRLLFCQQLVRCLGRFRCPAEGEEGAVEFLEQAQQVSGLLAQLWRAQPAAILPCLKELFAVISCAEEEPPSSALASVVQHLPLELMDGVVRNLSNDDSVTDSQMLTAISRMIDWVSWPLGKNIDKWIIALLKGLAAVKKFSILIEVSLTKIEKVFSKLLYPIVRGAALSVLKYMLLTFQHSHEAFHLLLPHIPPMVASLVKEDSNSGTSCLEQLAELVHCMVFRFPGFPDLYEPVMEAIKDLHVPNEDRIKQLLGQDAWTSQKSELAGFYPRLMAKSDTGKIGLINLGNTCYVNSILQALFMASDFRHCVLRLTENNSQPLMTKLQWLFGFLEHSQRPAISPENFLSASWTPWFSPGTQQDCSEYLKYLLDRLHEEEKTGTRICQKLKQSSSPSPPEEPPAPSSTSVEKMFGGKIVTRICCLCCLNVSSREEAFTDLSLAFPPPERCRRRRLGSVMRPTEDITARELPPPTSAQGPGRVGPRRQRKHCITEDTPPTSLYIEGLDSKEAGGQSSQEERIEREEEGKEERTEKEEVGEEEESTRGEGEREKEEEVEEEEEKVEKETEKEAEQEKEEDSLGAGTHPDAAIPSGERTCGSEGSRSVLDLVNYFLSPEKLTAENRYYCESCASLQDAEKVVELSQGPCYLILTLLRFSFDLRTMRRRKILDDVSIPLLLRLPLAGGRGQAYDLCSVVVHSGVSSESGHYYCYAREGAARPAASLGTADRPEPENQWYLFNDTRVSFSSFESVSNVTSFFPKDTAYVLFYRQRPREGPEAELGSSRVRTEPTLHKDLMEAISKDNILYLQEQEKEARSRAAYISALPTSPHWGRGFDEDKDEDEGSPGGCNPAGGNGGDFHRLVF
In short: as §1

[6] = target: T4, UniProt Q9UGI0
T4 sequence (whole entry): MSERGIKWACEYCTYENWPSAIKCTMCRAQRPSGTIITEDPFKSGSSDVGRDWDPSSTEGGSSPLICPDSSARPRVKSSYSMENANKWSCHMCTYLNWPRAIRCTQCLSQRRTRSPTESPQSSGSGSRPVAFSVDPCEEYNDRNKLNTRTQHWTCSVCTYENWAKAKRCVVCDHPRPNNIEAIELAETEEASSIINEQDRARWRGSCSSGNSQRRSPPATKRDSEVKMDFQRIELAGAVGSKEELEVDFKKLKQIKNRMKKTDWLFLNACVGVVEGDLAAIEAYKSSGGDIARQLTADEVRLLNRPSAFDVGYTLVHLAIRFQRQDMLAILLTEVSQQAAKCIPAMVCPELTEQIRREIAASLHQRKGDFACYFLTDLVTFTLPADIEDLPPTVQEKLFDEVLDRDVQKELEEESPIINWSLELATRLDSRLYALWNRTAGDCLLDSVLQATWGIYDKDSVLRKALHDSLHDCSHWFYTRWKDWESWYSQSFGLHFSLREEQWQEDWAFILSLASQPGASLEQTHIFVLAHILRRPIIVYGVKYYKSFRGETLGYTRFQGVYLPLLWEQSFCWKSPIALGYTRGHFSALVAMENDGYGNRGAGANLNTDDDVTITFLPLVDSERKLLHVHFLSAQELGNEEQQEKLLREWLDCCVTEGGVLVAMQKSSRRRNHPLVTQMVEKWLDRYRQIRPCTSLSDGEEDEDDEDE
In short: as §1

[7] = target: T5, YOD1 (UniProt Q5VVQ6)
T5 sequence (whole entry): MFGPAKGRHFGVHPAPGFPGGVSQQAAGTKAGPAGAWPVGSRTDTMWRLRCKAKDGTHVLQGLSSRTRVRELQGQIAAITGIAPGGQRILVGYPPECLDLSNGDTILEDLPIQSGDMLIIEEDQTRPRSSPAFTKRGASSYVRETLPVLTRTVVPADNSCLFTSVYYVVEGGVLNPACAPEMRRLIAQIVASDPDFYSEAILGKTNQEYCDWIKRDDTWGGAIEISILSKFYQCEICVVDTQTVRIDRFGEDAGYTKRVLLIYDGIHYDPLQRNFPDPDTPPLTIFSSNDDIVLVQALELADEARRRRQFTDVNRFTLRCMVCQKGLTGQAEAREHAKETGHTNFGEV
In short: as §1

Measured: log2 ratio of Biotin-Ahx-Ub-VS probe labelling

O=C(CCl)N1CCN2C(=O)CCC2C1 (stereo not given)
inactive: [1] 0.162 | [2] 0.195 | [3] -0.286 | [4] -0.3 | [5] -0.168 | [6] -0.382 | [7] 0.182

O=C(CCl)Nc1cc(Cl)ccc1C(=O)O
inactive: [1] 0.337 | [2] 0.177 | [3] -0.138 | [4] -0.2 | [5] -0.258 | [6] -0.128 | [7] 0.233

O=C(CCl)NCCC1=CCCCC1
inactive: [1] 0.347 | [2] 0.0951 | [3] -0.215 | [4] -0.191 | [5] -0.0991 | [6] -0.159 | [7] 0.16

C[C@H]1CN(C(=O)CCl)CCN1C(=O)c1cnn(C)c1.Cl
inactive: [1] 0.326 | [2] 0.00812 | [3] -0.292 | [4] -0.57 | [5] -0.408 | [6] 0.189 | [7] 0.0183

NC(=O)C1CCCN(C(=O)CCl)C1 (stereo not given)
inactive: [1] -0.185 | [2] -0.0378 | [3] 0.103 | [4] 0.0487 | [5] -0.0803 | [6] -0.698 | [7] 0.00724

CC(=O)Nc1ccc(NC(=O)CCl)cc1
active: [6] -1.31
inactive: [1] -0.353 | [2] 0.016 | [3] -0.228 | [4] -0.811 | [5] -0.0361 | [7] -0.229

O=C(CCl)NCc1cccc(N2CCCC2=O)c1
inactive: [1] -0.0239 | [2] 0.0359 | [3] 0.0544 | [4] -0.351 | [5] 0.0802 | [6] -0.491 | [7] 0.144

Cc1ccc(CN(CCO)C(=O)CCl)cc1
active: [6] -1.16
inactive: [1] -0.468 | [2] -0.204 | [3] -0.439 | [4] -0.837 | [5] -0.351 | [7] -0.163

Cl.O=C(CCl)N1CCC(n2nc3ccccc3n2)CC1
inactive: [1] -0.531 | [2] -0.268 | [3] -0.193 | [4] -0.712 | [5] -0.415 | [6] -0.422 | [7] -0.0827

O=C(CCl)N1CCCN(C(=O)c2ccc(Cl)cc2)CC1
inactive: [1] -0.381 | [2] -0.139 | [3] -0.134 | [4] -0.265 | [5] -0.166 | [6] -0.84 | [7] -0.417
